The nature of assay [1]: qHTS assay for small molecule agonists of the p53 signaling pathway (AID 651631; calls by dose curve; also: nearly all actives have a fitted effect of over 15% in size; also: potency is read from the fitted curve at half-maximal effect). In short, it runs like this:
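p53RE-bla HCT-116 cells; compounds 16 h, 37 °C; LiveBLAzer B/G FRET substrate 2 h RT; fluorescence intensity read-out, qHTS format.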
In general terms: Quantitative high-throughput screening tests each substance at several concentrations.

The nature of assay [2]: qHTS assay for small molecules that induce genotoxicity in human embryonic kidney cells expressing luciferase-tagged ATAD5 (AID 651632). Also: nearly all actives have a fitted effect of over 15% in size. In outline:
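ATAD5-luc HEK293T, 2,000 cells/well; cpd or DMSO pin-transferred; 16 hr, 37C/5% CO2; Amplite 30 min RT; luminescence.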

Assay [3] is described as follows: qHTS assay for small molecules that induce genotoxicity in human embryonic kidney cells expressing luciferase-tagged ATAD5 - cell viability (AID 651634; calls by dose curve; also: nearly all actives have a fitted effect of over 25% in size). In outline:
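Fluorescence from CellTiter-Fluor, reporting protease activity within live cells, served as the viability read-out. HEK293T cells carrying luciferase-tagged ATAD5 had been treated with compound for 15.5 hr at 37C.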

Assay [4] in a line: qHTS assay for small molecule disruptors of the mitochondrial membrane potential - cell viability (AID 720634; calls by dose curve; also: nearly all actives have a fitted effect of over 20% in size; also: potency is read from the fitted curve at half-maximal effect). In short, it runs like this: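 Cells: HepG2, 2,000/well, attached overnight. Compound 1 hr, 37 C/5% CO2. +m-MPI dye, +CellTiter-Glo 30 min RT. Readout: luminescence (ATP).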
The nature of assay [5]: qHTS assay for small molecule disruptors of the mitochondrial membrane potential (AID 720635). In short, it runs like this: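 HepG2 cells (2,000/well) attached overnight at 37C, then took compound for 1 hr at 37C, 5% CO2. Mito-MPS dye was added for 30 min; fluorescence was read at 490/535 nm (monomers) and 540/590 nm (aggregates).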
Assay [6] is described as follows: qHTS assay to test for compound auto fluorescence at 535 nm (green) in HepG2 cells (AID 720675).
A short description of assay [7]: qHTS assay to test for compound auto fluorescence at 460 nm (blue) in HEK293 cells (AID 720678). In short, it runs like this:
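HEK293, 2,000 cells/well, 10% dialyzed FBS; attach 4-5 hr 37C; pin compound or DMSO; o/n 37C/5% CO2; fluorescence 405/460 nm; triamterene-equivalent units.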

Assay [8] can be described thus: qHTS assay to test for compound auto fluorescence at 590 nm (red) in HEK293 cells (AID 720679). In short, it runs like this:
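Intensity at 540nm excitation and 590nm emission is reported as Rose Bengal sodium-equivalent autofluorescence. Measurements followed overnight exposure (37C, 5% CO2) of HEK293 cells, 2,000 per well, to 23 nL compound.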

A short description of assay [9]: qHTS assay to test for compound auto fluorescence at 535 nm (green) in HEK293 cells (AID 720680).
Assay [10] in a line: qHTS assay to test for compound auto fluorescence at 460 nm (blue) in HEK293 cell free culture (AID 720681). In short, it runs like this:
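Test compounds were pinned into cell-free culture medium (DMEM with 10% FBS) and fluorescence was read directly at Ex/Em 405/460 nm. Signals were expressed as fluorescence equivalents of triamterene, with DMSO vehicle as control.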

A short description of assay [11]: qHTS assay to test for compound auto fluorescence at 535 nm (green) in HEK293 cell free culture (AID 720682). In short, it runs like this: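 Cell-free medium (DMEM, 10% FBS) receives compound or DMSO by pintool. Plate read directly at Ex 485/Em 535 nm. Signal converted to fluorescein equivalency.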
A short description of assay [12]: qHTS assay to test for compound auto fluorescence at 590 nm (red) in HEK293 cell free culture (AID 720683). In short, it runs like this: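 Tox21 10K library compounds were pinned into cell-free DMEM with 10% FBS and fluorescence was read at excitation 540 nm. Activity is expressed as Rose Bengal sodium equivalency.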
The nature of assay [13]: qHTS assay to test for compound auto fluorescence at 460 nm (blue) in HepG2 cell free culture (AID 720685). In short, it runs like this:
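Compound (23 nL) or DMSO pinned into cell-free MEM with 10% FBS; blue fluorescence read at 405/460 nm excitation/emission, expressed as auto-fluorescence equivalency to triamterene.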

Assay [14] can be described thus: qHTS assay to test for compound auto fluorescence at 535 nm (green) in HepG2 cell free culture (AID 720686).
Assay [15] can be described thus: qHTS assay to test for compound auto fluorescence at 460 nm (blue) in HepG2 cells (AID 720687). In outline:
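Cells (2,000/well in MEM with 10% FBS) attached overnight at 37 C, then were exposed to compound or DMSO for 1 hr at 37 C, 5% CO2. Fluorescence read at Ex/Em 405/460 nm, expressed as triamterene-equivalent signal.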

The target in assay [16] is Glucocorticoid receptor (Homo sapiens) (UniProt P04150). Nature of the assay: qHTS assay to identify small molecule agonists of the glucocorticoid receptor (GR) signaling pathway (AID 720691; active = well fitted activation curve with a large enough effect in the signal ratio in the repeat runs, not every such curve was filed as active; the % refers to the signal ratio). In outline:
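Fluorescence intensity from LiveBLAzer B/G FRET substrate (2 h, room temperature) reports beta-lactamase expression driven by the glucocorticoid response element in GR-bla HeLa cells after 18 h compound exposure at 37 C.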

The nature of assay [17]: qHTS assay for small molecule agonists of the p53 signaling pathway - cell viability (AID 651633; calls by dose curve;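 also: p53RE-bla HCT reporter cells with a stable beta-lactamase p53 reporter; series mostly up to about 83 µM; nearly all actives have a fitted effect of over 30% in size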). In outline: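 p53RE-bla cells, seeded at 4,000 per well and rested 5 h at 37 C/5% CO2, received compounds in DMSO for 16 h at 37 C. CellTiter-Glo was then added, and luminescence was read after 30 min at room temperature to gauge cytotoxicity.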
Assay [18] is described as follows: qHTS assay to test for compound auto fluorescence at 590 nm (red) in HepG2 cells (AID 720674). In short, it runs like this: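 Compound auto-fluorescence is scored relative to Rose Bengal sodium, measured at 540/590 nm in live HepG2 cultures after 1 hr compound contact (37 C, 5% CO2).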
The nature of assay [19]: qHTS assay to test for compound auto fluorescence at 590 nm (red) in HepG2 cell free culture (AID 720684). In outline: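 Measured in medium alone (MEM containing 10% FBS) following pintool addition of compound; emission at 590 nm with 540 nm excitation, referenced to Rose Bengal sodium.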
Assay [20] deals with Glucocorticoid receptor (Homo sapiens) (UniProt P04150). Kind of assay: qHTS assay to identify small molecule antagonists of the glucocorticoid receptor (GR) signaling pathway (AID 720692; active = well fitted inhibition curve with a large enough effect in the signal ratio in the repeat runs, not every such curve was filed as active; the % refers to the signal ratio; also: potency is read from the fitted curve at half-maximal effect). In short, it runs like this: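 HeLa GR-bla cells; cmpd + dex 5 nM final, 18 h 37 C; LiveBLAzer B/G FRET substrate 2 h RT; fluorescence intensity read. Antagonist mode, qHTS.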

Structures are written as SMILES. “And” between values parts separate entries of the source, which are not always exact repeats. Identical values can stand only once. Results filed as inconclusive are left out. Where a structure was tested more than once in an assay, its records may differ in their call. The source made the active and inactive calls. Unless noted, calls follow the shape of the dose curve; as a rule, active = well fitted curve in the direction sought with a large enough effect in the repeat runs; inconclusive = weak or mixed curves; inactive = no such curve, though single readings can be large; an effect the other way counts as inactive or inconclusive.

Sequence of Glucocorticoid receptor (Homo sapiens) (P04150 whole entry, looked up): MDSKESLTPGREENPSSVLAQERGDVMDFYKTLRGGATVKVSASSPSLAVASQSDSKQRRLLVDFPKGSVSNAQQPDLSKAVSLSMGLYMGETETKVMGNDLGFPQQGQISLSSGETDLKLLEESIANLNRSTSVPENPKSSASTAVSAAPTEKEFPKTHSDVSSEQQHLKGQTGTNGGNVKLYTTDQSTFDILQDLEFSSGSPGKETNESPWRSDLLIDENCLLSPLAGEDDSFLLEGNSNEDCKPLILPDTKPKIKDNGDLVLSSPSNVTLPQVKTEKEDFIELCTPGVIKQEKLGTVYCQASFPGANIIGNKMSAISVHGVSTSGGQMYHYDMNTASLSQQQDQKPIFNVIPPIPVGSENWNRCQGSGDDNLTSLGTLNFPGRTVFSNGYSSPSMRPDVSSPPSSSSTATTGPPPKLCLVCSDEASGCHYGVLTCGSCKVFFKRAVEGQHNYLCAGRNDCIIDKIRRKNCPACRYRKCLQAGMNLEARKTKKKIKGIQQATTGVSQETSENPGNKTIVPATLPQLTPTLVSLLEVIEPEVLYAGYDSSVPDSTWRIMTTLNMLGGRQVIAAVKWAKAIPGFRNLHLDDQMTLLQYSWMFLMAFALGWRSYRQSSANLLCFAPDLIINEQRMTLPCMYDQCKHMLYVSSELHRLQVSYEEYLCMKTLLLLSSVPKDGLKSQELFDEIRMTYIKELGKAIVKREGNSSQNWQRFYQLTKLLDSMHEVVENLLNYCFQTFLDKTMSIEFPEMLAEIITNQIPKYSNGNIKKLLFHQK

Regarding `O=[N+]([O-])O[C@H]1CO[C@H]2[C@@H]1OC[C@H]2O[N+](=O)[O-]`, the Potency entry in assay [1], in [2], in assay [3], in [4], in assay [5] and in assay [16] was “inactive” throughout. Also, the outcome in assay [6], in assay [7], in assay [8], in [9], in [10] and in assay [11] was inactive. The compound was classed as inactive in assay [12], in assay [13], in assay [14] and in assay [15].

In the case of `SCc1ccccc1`, the Potency entry in assay [1], in [2], in assay [17], in [3] and in assay [16] was “inactive” each time. Moreover, the compound was called inactive in assay [18], in assay [6], in assay [8], in assay [9], in assay [10] and in assay [11]. Moreover, the compound was called inactive in assay [12], in assay [19], in assay [13], in [14] and in [15].

`O=[N+]([O-])/C=C/c1ccccc1`: the Potency was 2.47 µM (active) and 2.43 µM (active) in [1]; 62.1 µM (active) and inactive in assay [4]; 15.7 µM (active) and 17.4 µM (active) in [20]. Further, the outcome in assay [18], in assay [6], in assay [7], in [8], in [9] and in [10] was inactive. Further, the call in [11], in [12], in assay [19], in assay [13], in [14] and in assay [15] was inactive.

In the case of `CCCN(CCC)C(=O)Cc1c(-c2ccc(Cl)cc2)nc2ccc(Cl)cn12`, the Potency result in assay [1], in assay [2], in assay [3] and in assay [4] was “inactive” throughout. For the same compound, the call in assay [18], in assay [6], in assay [7], in assay [8], in assay [9] and in assay [10] was inactive. In addition, the compound was classed as inactive in assay [11], in assay [12], in assay [19], in assay [13], in assay [14] and in [15].

As to `CC(C)(C)OOC(C)(C)CCC(C)(C)OOC(C)(C)C`, the Potency entry in assay [1], in [17], in assay [3], in assay [4], in [5] and in assay [16] was “inactive” each time. In addition, in assay [20], the Potency result is “inactive”. For the same compound, the call in assay [18], in assay [6], in assay [7], in assay [8], in [9] and in assay [10] was inactive. Further, the call in assay [11], in [12], in assay [19], in [13], in assay [14] and in [15] was inactive.

With `COc1cc(C[C@@H](C)N)c(OC)cc1Br`, the Potency entry in [1], in assay [2], in assay [17] and in [3] was “inactive” each time. For the same compound, the result in assay [18], in assay [6], in assay [7], in [8], in assay [9] and in assay [10] was inactive. In addition, the result in [11], in assay [12], in assay [19], in assay [13], in [14] and in [15] was inactive.

Turning to `OCCCl`, the Potency result in [1], in [2], in [3], in [5] and in [20] was “inactive” each time. Moreover, the outcome in assay [18], in assay [6], in [7], in assay [8], in assay [9] and in assay [10] was inactive. The compound was classed as inactive in assay [11], in [12], in [19], in assay [13], in assay [14] and in assay [15].

`CCOC(=O)c1cn2nc(OP(=S)(OCC)OCC)cc2nc1C`: the Potency result in assay [1], in [2], in [17], in assay [3], in assay [16] and in assay [20] was “inactive” throughout. Also, the call in [18], in assay [6], in [7], in [8], in [9] and in assay [10] was inactive. The compound was classed as inactive in [11], in [19], in [13], in [14] and in assay [15].

As to `FC(Cl)(Cl)C(F)(Cl)Cl`, the Potency result in [2], in assay [17], in [3], in assay [4] and in assay [5] was “inactive” throughout. Further, the compound was classed as inactive in assay [18], in [6], in assay [7], in assay [8], in [9] and in assay [10]. Moreover, the compound was called inactive in assay [11], in [12], in assay [19], in [13], in [14] and in [15].

On to `CC(C)(C)NCC(O)c1cc(Cl)c(N)c(C(F)(F)F)c1` (stereo not drawn), for which the Potency entry in assay [2], in assay [17], in assay [3], in assay [4], in [5] and in assay [16] was “inactive” each time. In assay [20], the Potency result is “inactive”. In addition, the call in assay [18], in assay [6], in assay [7], in [8], in assay [9] and in assay [10] was inactive. Also, the compound was classed as inactive in assay [11], in [12], in [19], in assay [13], in assay [14] and in assay [15].

`CCCCCBr`: the Potency result in assay [2], in assay [17], in assay [3], in assay [4], in assay [16] and in [20] was “inactive” each time. In addition, the compound was called inactive in assay [18], in assay [6], in assay [7], in [8], in [9] and in [10]. Moreover, the outcome in [11], in assay [12], in assay [13], in [14] and in assay [15] was inactive.

Turning to `C[N+](C)(C)CC1CO1` (stereo not drawn), the Potency entry in assay [2], in [17], in assay [3], in [4] and in assay [5] was “inactive” throughout. Besides, the result in assay [18], in assay [6], in assay [7], in [8], in [9] and in assay [10] was inactive. The result in [11], in [12], in [19], in assay [13], in assay [14] and in assay [15] was inactive.

With `Cc1ccc2c(C)cccc2c1`, the Potency entry in [2], in assay [17], in assay [3], in assay [4] and in assay [16] was “inactive” throughout. The compound was classed as inactive in assay [18], in assay [6], in assay [7], in assay [8], in [9] and in assay [10]. The outcome in assay [11], in assay [12], in [13], in [14] and in [15] was inactive.

Values taken from PubChem BioAssay (Tox21).
